Several values for one entry are separate records, joined by “and”; a condition that tells them apart may be missing. Equal entries are not always repeated. Activity calls are given as the source filed them. Rule for the calls: active = hit-call score of the fitted dose curve at least 0.9, where 1 is the maximum; inactive = score below 0.9.
read-out: Interferon-gamma inducible Protein 10 (IP10), CXCL10 (gene 3627); test: BSK_BE3C_IP10: BioMAP Diversity Plus: BE3C Assay for Interferon-gamma inducible Protein 10 (IP10) Biomarker Activity (AID 2283034); settings: primary human bronchial epithelial cells; actives raise or lower the signal
Description: BSK_BE3C is a cell-based, multiplexed-readout assay that uses bronchial epithelial cell, a human lung primary cell, with measurements taken at 24 hours after chemical dosing in a 96-well plate.BSK_BE3C_IP10 is an assay component measured in the BSK_BE3C assay. It measures IP-10 antibody related to regulation of gene expression using ELISA technology.Data from the assay component BSK_BE3C_IP10 was analyzed into 1 assay endpoint. This assay endpoint, BSK_BE3C_IP10, was analyzed with bidirectional fitting relative to DMSO as the negative control and baseline of activity. Using a type of binding reporter, gain or loss-of-signal activity can be used to understand changes in the signaling as they relate to the gene CXCL10. Furthermore, this assay endpoint can be referred to as a primary readout, because this assay has produced multiple assay endpoints where this one serves a signaling function. To generalize the intended target to other relatable targets, this assay endpoint is annotated to the cytokine intended target family, where the subfamily is chemotactic factor.
The levels of cell surface (or secreted, indicated by the prefix "s") biomarker endpoints were measured by ELISA. Overt cytotoxicity to cells in confluent adherent cultures (all systems other than the BT system) was assessed by measuring total protein levels using sulforhodamine B (SRB) staining in parallel cultures at the time of biomarker measurements, indicated as SRB endpoints. For proliferation assays for adherent cell types, individual cell types are cultured at sub-confluence and relative cell numbers quantified by SRB staining at time points optimized for each system (48 h: 3C and CASM3C systems; 72 h: BT and HDF3CGF systems; 96 h: SAg system). SRB was performed by staining cells with 0.1% SRB after fixation with 10% TCA and reading wells at 560 nm.Viability and proliferation of PBMC (T cells) was quantified by Alamar Blue reduction for the SAg and BT systems. For PBMC viability (referred to as PBMC Cytotoxicity within the assay endpoint names), cells were plated (75,000/well in a 96-well plate) and then chemical samples added for 1 h before addition of activators, SEB and TSST-1 (20 ng/mL final concentration each). Cells were incubated for 90 h. Then, Alamar Blue (20 uL/well) (Invitrogen, Cat DAL1100) was added for 6 h, and the plates were read with a fluorescence microplate reader at 546/580 nm (excitation/emission). For PBMC proliferation, cells were plated and activated as above but incubated for only 16 h prior to addition of Alamar Blue. Plates were read after 6 h.

Row | Compound | outcome | AC50
1 | CSc1nc(NC(C)C)nc(NC(C)C)n1 | inactive | –
2 | CCOP(=S)(OCC)Oc1ccc([N+](=O)[O-])cc1 | inactive | –
3 | O=[N+]([O-])c1cc(C(F)(F)F)c(Cl)c([N+](=O)[O-])c1Nc1ncc(C(F)(F)F)cc1Cl | – | 1.23 µM (active) and 4.77 µM (active)
4 | CCOP(=O)(SC(C)CC)N1CCSC1=O (stereo not given) | inactive | –
5 | CC(Oc1cccc(Cl)c1)C(=O)O (stereo not given) | inactive | –
6 | N#CSCSC#N | inactive | –
7 | C=C(C)[C@H]1Cc2c(ccc3c2O[C@@H]2COc4cc(OC)c(OC)cc4[C@@H]2C3=O)O1 | – | 20 µM (active)
8 | CCCCOC(=O)[C@@H](C)Oc1ccc(Oc2ccc(C#N)cc2F)cc1 | inactive | –
9 | CCc1cccc(C)c1N(C(=O)CCl)C(C)COC (stereo not given) | inactive | –
10 | CON=C(C(=O)OC)c1ccccc1CON=C(C)c1cccc(C(F)(F)F)c1 | – | 20 µM (active)
11 | COP(=O)(OC)SCn1c(=O)oc2cc(Cl)cnc21 | – | 31.2 µM (active)
12 | CC(C)[C@H](C(=O)O[C@H](C#N)c1cccc(Oc2ccccc2)c1)c1ccc(Cl)cc1 | inactive | –
13 | CC(C)=CC1C(C(=O)OCN2C(=O)C3=C(CCCC3)C2=O)C1(C)C (stereo not given) | inactive | –
14 | CCOP(=S)(Oc1cnc(C(C)(C)C)nc1)OC(C)C (stereo not given) | inactive | –
15 | CCOC(=O)COc1cc(-c2nn(C)c(OC(F)F)c2Cl)c(F)cc1Cl | inactive | –
16 | CC1(C(=O)Nc2ccc(O)c(Cl)c2Cl)CCCCC1 | inactive | –
17 | COP(=O)(OC)OC(Br)C(Cl)(Cl)Br (stereo not given) | – | 30.3 µM (active)
18 | Cc1nn(-c2cc(NS(C)(=O)=O)c(Cl)cc2Cl)c(=O)n1C(F)F | inactive | –
19 | COc1cccc(C(=O)NN(C(=O)c2cc(C)cc(C)c2)C(C)(C)C)c1C | inactive | –
20 | CCCCSP(=O)(SCCCC)SCCCC | inactive | –

Row | Compound | outcome | AC50
21 | CCCSP(=O)(OCC)SCCC | inactive | –
22 | COP(=O)(OC)C(O)C(Cl)(Cl)Cl (stereo not given) | inactive | –
23 | CSC1=N[C@@](C)(c2ccccc2)C(=O)N1Nc1ccccc1 | inactive | –
24 | O=c1ccc(=O)[nH][nH]1 | inactive | –
25 | CCC(CC)Nc1c([N+](=O)[O-])cc(C)c(C)c1[N+](=O)[O-] | inactive | –
26 | CN(C)C(=O)Nc1cccc(C(F)(F)F)c1 | inactive | –
27 | C#CC(C)(C)NC(=O)c1cc(Cl)cc(Cl)c1 | – | 14.9 µM (active)
28 | CSc1nnc(C(C)(C)C)c(=O)n1N | – | 7.16 µM (active)
29 | CCOP(=O)(OCC)Oc1cc(C)nc(C(C)C)n1 | inactive | –
30 | CCOP(=S)(OCC)Oc1ccc2c(C)c(Cl)c(=O)oc2c1 | inactive | –
31 | CCOC(=O)CC(SP(=O)(OC)OC)C(=O)OCC (stereo not given) | inactive | –
32 | COc1cc(OC)nc(Sc2cccc(Cl)c2C(=O)O)n1 | inactive | –
33 | CCOP(=O)(NC(C)C)Oc1ccc(SC)c(C)c1 (stereo not given) | inactive | –
34 | CNC(=O)ON=C(C)SC | inactive | –
35 | Nc1c(Cl)cc([N+](=O)[O-])cc1Cl | inactive | –
36 | CCc1cnc(C2=NC(C)(C(C)C)C(=O)N2)c(C(=O)O)c1 (stereo not given) | inactive | –
37 | CCCCOC(=O)c1ccccc1C(=O)O | inactive | –
38 | FC(F)C(F)(F)OCC(Cn1cncn1)c1ccc(Cl)cc1Cl (stereo not given) | – | 26.4 µM (active)
39 | Cc1ccn2nc(S(=O)(=O)Nc3c(F)cccc3F)nc2n1 | inactive | –
40 | C[N+]1(C)CCCCC1 | inactive | –

Source: PubChem BioAssay (EPA / NIEHS)
